Source: PubChem (National Center for Advancing Translational Sciences (NCATS))
This is a sample that favours compounds with a hit; in the whole collection about 6.7% have one here.
PINK1 expr mod = PINK1 expression modulation; PINK1 immunofluorescence, high-content cytometry, 24 h; Potency, µM (highest dose often 76.6 µM), inactives show at the highest dose activation (PINK1 increase), actives largely listed as activators; 0.2% of 410,000 active; AID 624263; active = well fitted activation curve with a large enough effect; inconclusive = small, poorly fitted or top-dose-only effect; cell line not stated here; note: % of control where 0% means no effect; nearly all actives have a fitted effect of over 65% in size
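PINK1 protein, normally rapidly degraded, was detected by immunofluorescence after 24 hour compound treatment of a stable cell line. Titration data (5 concentrations) came from laser-scanning cytometry, with CCCP-treated wells as controls.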
KB-3-1 cytotox = kills parental KB-3-1 adenocarcinoma cells. Potency, µM (titrated, usually from 46.1 µM), usual class: cytotoxic. KB-3-1 viability, CellTiter-Glo ATP luminescence, 72 h. 1.4% of 400,000 active. AID 1347075; note: % is set by controls: 0 for no effect and ±100 for the full control effect; nearly all actives have a fitted effect of over 60% in size
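Here the drug-naive KB-3-1 line serves as comparator for MDR sub-line selectivity; cells received compound titrations, 72 h at 37 °C, then CellTiter-Glo readout.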
MCF10A rerep = induces DNA re-replication in MCF 10a normal breast cells; MCF 10A DNA re-replication, Hoechst nuclear intensity, 48 h; Potency, µM (series often up to 46.1 µM), without a hit: at the top dose activity, positive = re-replication, actives largely listed as activators; 2.9% of 350,000 active; note: % of control where 0% means no effect; nearly all actives have a fitted effect of over 50% in size
KB-V1 cytotox = kills drug-selected multidrug resistant KB-V1 cells; KB-V1 MDR cells viability, CellTiter-Glo, 72 h; Potency, µM (doses to about 46.1 µM), usual class: cytotoxic; 3.4% of 400,000 active; note: % is set by controls: 0 for no effect and ±100 for the full control effect; nearly all actives have a fitted effect of over 60% in size
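Cytotoxicity toward P-gp-expressing KB-V1 cells was determined as loss of CellTiter-Glo luminescence after 72 h at 37 degrees C. Compounds were tested in quantitative HTS format across a concentration range, with curves fitted to normalized data.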
SW480 rereplic = inducers of DNA re-replication in SW480 colon cancer cells. SW480 DNA re-replication, Hoechst DNA content imaging, 48 h. Potency, µM (titrated, usually from 46.1 µM), without a hit: at the top dose re-replication activation, hits mostly activators. 1.8% of 340,000 active. AID 624297; note: % of control where 0% means no effect; nearly all actives have a fitted effect of over 55% in size
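Readout is total intensity of Hoechst-stained nuclei, excited at 405 nm and collected at 500-530 nm. Compound treatment lasted 48 hr at 37 C in 5% CO2 before staining.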
* hit, by the source's call; [ ] = remark or other dose. Unless noted, calls come from the whole dose curve; as a rule, active = well fitted curve in the direction sought with a large enough effect; inconclusive = small, poorly fitted or top-dose-only effect, or another doubt; inactive = no such curve, though single readings can be large; an effect the other way counts as inactive or inconclusive. Potency is the fitted concentration of half-maximal effect.

`CCCn1nc(NC(=O)c2cccs2)c2cc3ccc(C)cc3nc21` gave PINK1 expr mod 7%, KB-3-1 cytotox inactive, MCF10A rerep inconclusive, KB-V1 cytotox inactive and SW480 rereplic 15µM*.
CNC(=O)CC1C(=O)N(c2ccc(OC)cc2)C(=S)N1NC(=O)c1cccc(F)c1 (configuration not stated) was read as PINK1 expr mod 0%, KB-3-1 cytotox inactive, MCF10A rerep inconclusive, KB-V1 cytotox inactive and SW480 rereplic 2.3µM*.
`COc1ccc2cc(Br)ccc2c1CC(=O)NC(C)C` gave PINK1 expr mod 4%, KB-3-1 cytotox inactive, MCF10A rerep -32%, KB-V1 cytotox inconclusive and SW480 rereplic 4%.
CCCCOc1ccc(-c2cn3ccccc3n2)cc1[N+](=O)[O-] was read as PINK1 expr mod 4%, KB-3-1 cytotox inactive, MCF10A rerep 12µM*, KB-V1 cytotox inconclusive and SW480 rereplic 26%.
CCCCC[C@H](O)/C=C\[C@H]1[C@H](C/C=C\CCCC(=O)O)[C@@H](O)C[C@H]1O (tested in a mixture with another compound) was read as MCF10A rerep 5%[20.6 µM] and SW480 rereplic 2%[20.6 µM].
`Cc1sc2ncnc(SCC(=O)N3CCC(c4noc5ccc(F)cc45)CC3)c2c1C` gave PINK1 expr mod 1%, KB-3-1 cytotox inactive, MCF10A rerep -2%, KB-V1 cytotox 10µM* and SW480 rereplic -12%.
Screening Cc1nc2ccccc2n1Cc1ccc(Cl)cc1 returned PINK1 expr mod 0%, KB-3-1 cytotox inconclusive, MCF10A rerep inconclusive, KB-V1 cytotox 7.3µM* and SW480 rereplic inconclusive.
Cc1nn(-c2cc(N3CCCCCC3)ccc2[N+](=O)[O-])c(=O)c2ccccc12 was read as PINK1 expr mod 3%[38.3 µM], KB-3-1 cytotox inactive, MCF10A rerep 12%, KB-V1 cytotox 3.7µM* and SW480 rereplic 11%.
Screening CCOC(=O)NC1CCc2cc(OC)c(OC)c(OC)c2-c2ccc(SC)c(=O)cc21 (configuration not stated) returned PINK1 expr mod 18%, KB-3-1 cytotox 0.16µM*, MCF10A rerep inconclusive, KB-V1 cytotox 0.23µM* and SW480 rereplic 0.037µM*.
`Cc1ccc2nc(Nc3nc(CSc4nnc(C)s4)cc(=O)[nH]3)nc(C)c2c1` gave PINK1 expr mod 15%, KB-3-1 cytotox inconclusive, MCF10A rerep 1%, KB-V1 cytotox 23µM* and SW480 rereplic inconclusive.
For COc1ccc(C2CC(c3ccccc3)=NN2c2ccc(C(N)=O)cc2)cc1 (configuration not stated) the results were PINK1 expr mod -2%, KB-3-1 cytotox inactive, MCF10A rerep inconclusive, KB-V1 cytotox inactive and SW480 rereplic 21µM*.
Screening COC(=O)c1cc(CNC(=O)c2cccc(F)c2)cc(NC(=O)c2ccccc2OC)c1 returned PINK1 expr mod -1%.
`Cc1ccc(N(C)C(=O)c2cc(S(=O)(=O)N3CCOCC3)cn2C)cc1` gave PINK1 expr mod -1%.
`CC1(c2ccccc2)CC(c2ccccc2)=Nc2ccccc2N1` (configuration not stated) gave PINK1 expr mod 12%, KB-3-1 cytotox inactive, MCF10A rerep -28%, KB-V1 cytotox inactive and SW480 rereplic 3%.
For Cc1cc(C(=O)CCl)c(C)n1-c1ccon1 the results were PINK1 expr mod -1%, KB-3-1 cytotox inconclusive, MCF10A rerep inconclusive, KB-V1 cytotox inconclusive and SW480 rereplic 12µM*.
Screening CCCCCCCCN=C1NC(=O)CS1 returned PINK1 expr mod -10%[38.3 µM], KB-3-1 cytotox inconclusive, MCF10A rerep 3%, KB-V1 cytotox 13µM* and SW480 rereplic -12%.
For O=C(COC(=O)c1cccnc1Cl)Nc1cc(S(=O)(=O)N2CCCCCC2)ccc1Cl the results were PINK1 expr mod 2%, KB-3-1 cytotox inactive, MCF10A rerep 0%, KB-V1 cytotox inactive and SW480 rereplic 0%.
Screening CCCCNC(=O)c1nc(C2CCN(S(=O)(=O)c3c(F)cccc3F)CC2)oc1-c1ccccc1 returned PINK1 expr mod 1%, KB-3-1 cytotox inactive and KB-V1 cytotox inactive.
O=C(NCc1ccccc1)NC1(C(=O)N2CCN(c3ncccn3)CC2)CCCCC1 was read as PINK1 expr mod 1%, KB-3-1 cytotox inactive, MCF10A rerep 23µM*, KB-V1 cytotox inactive and SW480 rereplic 4%[9.22 µM].
`COc1ccc(CCNC(=O)Cn2cc(C(=O)c3ccccc3)c(=O)c3ccc(C)nc32)cc1OC` gave PINK1 expr mod -1%, KB-3-1 cytotox inactive and KB-V1 cytotox inactive.
`CCCOc1ccc2cc(C(=O)NCc3ccccc3)c(=O)oc2c1` gave PINK1 expr mod 8%, KB-3-1 cytotox inactive, MCF10A rerep 23µM*, KB-V1 cytotox inactive and SW480 rereplic 5%.
Screening COc1ccc(C)cc1S(=O)(=O)N(C)CC(=O)N1CCCCC1 returned PINK1 expr mod -1%, KB-3-1 cytotox inactive, MCF10A rerep 6%, KB-V1 cytotox inconclusive and SW480 rereplic -8%.
For Cc1cc(-c2nnc(CCC(=O)NCCc3ccccc3F)o2)no1 the results were PINK1 expr mod -4%, KB-3-1 cytotox inactive, MCF10A rerep -1%, KB-V1 cytotox inactive and SW480 rereplic 7%.
Screening Cc1cc(NC(=O)CSCC(=O)Nc2ccccc2N2CCCCC2)no1 returned PINK1 expr mod 1%, KB-3-1 cytotox inactive, MCF10A rerep 29%, KB-V1 cytotox inactive and SW480 rereplic inconclusive.
Screening CCCC[n+]1c(-c2ccc(Cl)cc2Cl)csc1Nc1ccccc1 returned PINK1 expr mod 8%, KB-3-1 cytotox inactive, MCF10A rerep 23µM*, KB-V1 cytotox inconclusive and SW480 rereplic 1%.
`COc1ccc(NC(=O)Nc2nnc(C(C)C)s2)cc1` gave PINK1 expr mod -1%[38.3 µM], KB-3-1 cytotox inconclusive, MCF10A rerep -2%, KB-V1 cytotox 16µM* and SW480 rereplic -9%.
COc1ccc(-c2nc(C)c(CCNC(=O)c3cccs3)s2)cc1 was read as PINK1 expr mod -1%, KB-3-1 cytotox inactive and KB-V1 cytotox 8.2µM*.
O=C(NCc1cccc(C(F)(F)F)c1)c1cccc2c1C(=O)c1ccc(N3CCC(Cc4ccccc4)CC3)cc1S2(=O)=O was read as PINK1 expr mod 1%, KB-3-1 cytotox inactive, MCF10A rerep 5.8µM*, KB-V1 cytotox inactive and SW480 rereplic 13%.
Screening CCOC(=O)C(CS)NCCN[C@@H](CS)C(=O)OCC (some centres not stated) returned MCF10A rerep 0% and SW480 rereplic 1%.
